A selection: hits, their analogues and other compounds. The true share with any hit is near 1.4%.
Mtb MenB inh: blocks the Mycobacterium tuberculosis MenB enzyme; MenB enzyme assay, absorbance read-out; inhibition, % (test concentration not listed); 0.43% of 100,000 active; in the data active = inhibition above about 21%, passing the limit was not always enough
Target sequence (P9WNP5 whole entry, looked up): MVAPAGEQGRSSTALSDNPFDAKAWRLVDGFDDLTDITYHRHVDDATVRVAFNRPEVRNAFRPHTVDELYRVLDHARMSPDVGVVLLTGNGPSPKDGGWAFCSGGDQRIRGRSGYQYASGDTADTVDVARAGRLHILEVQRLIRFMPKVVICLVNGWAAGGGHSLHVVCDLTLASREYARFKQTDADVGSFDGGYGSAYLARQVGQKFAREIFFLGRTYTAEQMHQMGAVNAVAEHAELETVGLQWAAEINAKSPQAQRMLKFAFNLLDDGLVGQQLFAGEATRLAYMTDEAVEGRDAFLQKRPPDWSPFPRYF
PV pol inh: inhibitors of poliovirus RNA polymerase binding and polymerization; AID 588519; 0.66% of 150,000 active; poliovirus polymerase elongation, fluorescence polarization; active compounds read low; P03300; % elongation, % (compound at 16.7 µg/mL); in the data active = % elongation below about 90%
AID504770: E. coli YBA685 growth inhibition, screen for V. cholerae RctB inhibitors | E. coli YBA685 rctB-dependent plasmid, OD600 growth, 3 h; active compounds read low | z-score (concentration not given with the values) | 0.27% of 130,000 active | AID 504770; in the data active = z-score below about -2, passing the limit was not always enough
MbtI inh: inhibitors of Mycobacterium tuberculosis siderophore enzyme MbtI. P9WFX0. purified MbtI enzyme, fluorescence intensity read-out. inhibition, % (no concentration beside the values). 0.89% of 100,000 active. AID 493033; in the data active = inhibition mostly above about 56%, no sharp cut-off; inactive = mostly below about 77%
* hit, by the source's call; / = no result shown; ! = not confirmed by another sample.

SMILES	Mtb MenB inh	PV pol inh	AID504770	MbtI inh
Cc1ccc(-n2c(C)cc(/C=N/NC3CCS(=O)(=O)C3)c2C)cc1 (stereo not drawn)	3	166	1.4	15
Cc1ccc(NC(=O)CCC(=O)c2cccs2)cc1	-6	102	-1.1	-7
S=c1sc2ccccc2n1CN1CCOCC1	24	99	-1.2	90*
O=C(Oc1ccc(F)cc1)c1nsc(Cl)c1Cl	-39	88*	0.8	/
O=C(OCn1nnc2ccccc2c1=O)C1COc2ccccc2O1 (stereo not drawn)	-22	100	0.4	58*
N#CSC(C#N)Cc1ccccc1 (stereo not drawn)	19	98	-6.5*	83*
CCCCN(C)C(=O)C1CCN(Cc2ccc(OCC)cc2)CC1	3	45*	-0.15	/
N#Cc1ccc(NC(=O)CCC(=O)c2cccs2)cc1	-10	83*	1.3	0
O=S1(=O)CCC(Nc2nc(CN3CCCCC3)nc3sc4c(c23)CCC4)C1 (stereo not drawn)	-5	97	0.2	11
CC(C)OC(=O)CN1C(=O)C(C)(C)Oc2ccc(C(=O)Nc3ccccc3)cc21	25*	103	1.1	0
CCc1ccc(CN2CCC(O)CC2)cc1	36*	99	-0.55	-11
NCC1CCN(Cc2ccccc2)C1 (stereo not drawn)	28*	103	0.45	34
Cc1ccc(C2=Nn3c(nnc3C3CCCCC3)SC2C)cc1 (stereo not drawn)	-25	96	0.9	50
c1ccc(-n2nnnc2SSc2nnnn2-c2ccccc2)cc1	-24	98	-0.7	59*
COC(=O)c1c(O)c(C=Nc2ccc(C)cc2)c(=O)n2c1CCC2	-24	112	-0.35	0
Cc1cccc(NC(=O)c2c(NC(=O)c3ccccc3)sc3c2CCCC3)c1	/	75*	/	/
CCOc1nc(NCc2ccco2)nc(N2CC3CC(C2)c2cccc(=O)n2C3)n1 (stereo not drawn)	39*	101	-0.3	21
Cc1ccc(C(=O)CSC#N)o1	-52	99	-3.1*	/
O=C(NC1CC1)c1ccc(/C=C2/Oc3ccccc3N(Cc3ccccc3F)C2=O)cc1	-7	104	0.15	-7
CCCCN1COc2c(cc(Cl)c3cccnc23)C1	-10	101	-5.8*	-119
S=c1[nH]nc(CCCOc2ccc(Cl)cc2Cl)o1	-39	87*	-0.7	90*
NCC(=O)Nc1ccc(Br)cc1	1	100	-1.1	-7
N#CCn1c(=O)oc2ccccc21	-11	99	-0.65	-11
Cc1cccc(NC(=O)CSc2nnc(C)c(=O)[nH]2)c1	/	109	/	/
O=C(Cn1nc(Cc2ccncc2)c2ccccc2c1=O)NCCC1=CCCCC1	/	/	-2.2*	/
SMILES	Mtb MenB inh	PV pol inh	AID504770	MbtI inh
CCc1cc(Br)ccc1NC(C)=O	/	/	-2.7*	/
NNC(=O)c1cc(=S)nc[nH]1	-35	97	-1.3	99*
Cc1cc(-c2csc(NC(=O)C3CCCO3)n2)c(C)n1CCc1ccccc1 (stereo not drawn)	-13	103	-0.35	-2
Cc1cccc(NC(=O)c2c(NC(=O)c3ccccc3)sc3c2CCC3)c1	/	104	/	/
CC(C)c1nc(-c2ccc(-c3ccon3)s2)no1	/	/	-0.55	/
COc1ccc(C(=O)Nc2nccs2)c(F)c1	-26	104	-3*	-2
COc1cc(/C=C2\SC(=O)NC2=S)ccc1O	-97	86	0.05	79*
Cc1ccc(S(=O)(=O)N2CCOCC2)c(C)c1	2	103	-1.1	1
Cc1cc(C)c(C#N)c(SCC(=O)Nc2ccccc2C#N)n1	/	103	/	/
O=C(O)Cc1ccc(NCc2ccc(Br)cc2)cc1	4	102	-0.65	66*
NC(=O)C1CCN(Cc2c(O)ccc3cc(Br)ccc23)CC1	-6	102	0.35	36
COc1ccc(CN(Cc2nc3ccccc3c(=O)[nH]2)C(=O)NCc2ccccc2)cc1	-41	105	-3.5*	6
COP1(=S)/C(=C2/N(C)c3ccccc3C2(C)C)C=NN1C (stereo not drawn)	-82	70*	0.65	100*
COC(=O)C1=C(C)Nc2ccccc2S1	-11	107	1.2	58*
O=c1c2c(-c3cccs3)csc2[nH]c(=S)n1-c1ccccc1	-43	83*!	1.8	99*!
CCCc1nc2sc3c(c2c(=O)n1N)CCCC3	33*	100	0.3	5
CSc1nc(-c2ccco2)nn1C(=O)c1ccccc1	-3	103	1.1	20
Cc1csc(=Nc2ccccc2F)n1/N=C/c1ccncc1	-22	83*	-0.3	1
CCSc1nc(C)cc(COC)c1C#N	-10	101	-0.2	/
CCCCCSc1ncnc2c1sc1nc(N3CCOCC3)c3c(c12)CCCC3	/	105	/	/
N#Cc1ncc(C(F)(F)F)cc1SCc1ccc(Cl)cc1	/	/	0.7	/
O=C1c2ccccc2C(=O)N1SSN1C(=O)c2ccccc2C1=O	-1	85*	0.25	47
CCCNc1ncccc1C(N)=O	35*	101	1.2	89
N=C1S/C(=C\c2ccc(-c3ccccc3F)o2)C(=O)N1c1ccc2c(c1)OCO2	-11	99	0.4	-26
O=C(OCn1nnc2ccccc2c1=O)C1CCCCC1	23	102	0.3	6
SMILES	Mtb MenB inh	PV pol inh	AID504770	MbtI inh
CC1Cc2ccccc2N1C(=O)COc1ncnc2sccc12 (stereo not drawn)	7	103	-0.15	4
CCN(CC)C(=O)C1CCN(S(C)(=O)=O)CC1	35	102	1.5	-2
Cc1[nH]c(=O)c(C#N)c(C)c1CCC(=O)N1C(=NCc2ccccc2)SCC1(C)C	-7	102	0.4	18
O=C1CC2CCC(CN1)N2CC(=O)Nc1ccc(F)cc1 (stereo not drawn)	-26	101	1.3	-9
CN(C)S(=O)(=O)c1ccc(S(=O)(=O)N2CCN(C=O)CC2)cc1	31*	105	0.65	2
COc1ccc(Cl)cc1NC(=O)c1sc2nc(-c3ccc(OC)c(OC)c3)ccc2c1N	/	104	/	/
O=C(Nc1nccs1)c1cccc(Cl)c1	-6	103	-0.8	6
N#CC1=C(N)SC2CSCC2=C1 (stereo not drawn)	1	100	0.3	65
O=C1C(Nc2ccccc2)=CC(=O)c2ncccc21	-7	82*	/	3
O=C(COC(=O)c1ccc(Br)cc1)Nc1cccc2ccccc12	/	103	-1.4	-6
O=c1[nH]c(=S)[nH]c(C(F)(F)F)c1Cc1ccc(Cl)c(Cl)c1	1	103	0.1	-9
Cc1csc(CC(N)=S)n1	-56	102	-1.6	98*
CCN(CC)C(=O)CSc1nnc(-c2ccco2)n1CC1CCCO1 (stereo not drawn)	-21	99	0.45	6
O=C(Nc1ncn[nH]1)c1ccc2c(c1)S(=O)(=O)c1ccccc1C2=O	-14	103	-0.55	-13
Cn1ccnc1P(=S)(c1nccn1C)N1CCOCC1	-1	80*	-0.2	87*
O=C(CSc1nc2ccccc2c(=O)[nH]1)c1ccc(O)cc1O	6	104	-0.4	82*
